What all share (experiment): NCI-60 one-dose screen, 48 h (100 = growth as untreated, 0 = no growth, -100 = all killed)
The test system of one assay is NCI-H23 lung. To be noted: 10 µM unless noted.
The subject of a further assay is NCI-H226 lung. To be noted: 10 µM unless noted.
Another assay has as its system NCI-H322M lung. To be noted: 10 µM unless noted.
In another assay the test system is HOP-62 NSCLC. To be noted: 10 µM unless noted.
For another assay, the system named is NCI-H460 lung. To be noted: 10 µM unless noted.
In the next assay the test system is HOP-92 NSCLC. To be noted: 10 µM unless noted.
A further assay concerns NCI-H522 lung. To be noted: 10 µM unless noted.
In another assay the test system is A549/ATCC NSCLC. To be noted: 10 µM unless noted.
A further assay relates to 786-0 renal. To be noted: 10 µM unless noted.
The subject of the next assay is COLO 205 colon. To be noted: 10 µM unless noted.
In the next assay the test system is DU-145 prostate. To be noted: 10 µM unless noted.
The subject of another assay is K-562 leukemia. To be noted: 10 µM unless noted.
The test system of the next assay is MALME-3M melanoma. To be noted: 10 µM unless noted.
The test system of a further assay is MDA-MB-231 breast. To be noted: 10 µM unless noted.
In another assay the test system is RXF 393 renal. To be noted: 10 µM unless noted.
Another assay concerns SF-268 CNS. To be noted: 10 µM unless noted.
In the next assay the test system is SF-295 CNS. To be noted: 10 µM unless noted.
A further assay has as its system SF-539 CNS. To be noted: 10 µM unless noted.
Another assay deals with UACC-257 melanoma. To be noted: 10 µM.

Structures are written as SMILES. The panel holds about 83,000 compounds, 20% with a hit somewhere; the sample as a whole holds those more often.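 Percent growth is the endpoint: 0 to 100 indicates growth inhibition (40 means 60% inhibition), 0 means no net growth, and negative values indicate cell death.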 A number with no mark means an inactive call. Active and inactive are the calls of the source. How the source made its calls: active means growth percent below 10; inactive means the rest.

The record followed here is PubChem BioAssay (NCI).

For `NC(=O)N1N=C(c2cc3ccccc3oc2=O)CC1c1cn(-c2ccccc2)nc1-c1ccc(Cl)cc1` (stereo unspecified), the growth in the assay with NCI-H23 lung was 41.8%; in the assay on NCI-H226 lung, 50.4%; in the assay with NCI-H322M lung, 52%; with HOP-62 NSCLC, 43.1%; in the assay with NCI-H460 lung, 22.2%; in the assay on HOP-92 NSCLC, 42.6%. For the same compound, the growth in the assay on NCI-H522 lung was 45.2%; with A549/ATCC NSCLC it was 29.6%; in the assay on 786-0 renal, 39.3%; with COLO 205 colon, 28.8%; in the assay with DU-145 prostate, 56.6%; in the assay with K-562 leukemia, 27.4%. Moreover, the growth in the assay on MALME-3M melanoma is 69.6%; in the assay on MDA-MB-231 breast, 54.3%; with RXF 393 renal it was 88.2%; in the assay with SF-268 CNS, 54.5%; in the assay on SF-295 CNS, 19.6%; in the assay on SF-539 CNS it was 42.8%. Moreover, the growth in the assay with UACC-257 melanoma is 59.5%.

`O=C(/C=C/c1cccc(O)c1)c1ccc(O)cc1`: the growth in the assay on NCI-H23 lung was 72%; in the assay on NCI-H226 lung, 103%; with NCI-H322M lung, 88.5%; in the assay on HOP-62 NSCLC it was 79.9%; with NCI-H460 lung, 92.8%; in the assay with HOP-92 NSCLC, 104%. For the same compound, the growth in the assay on NCI-H522 lung was 65.6%; in the assay on A549/ATCC NSCLC, 90.1%; in the assay with 786-0 renal, 85%; with COLO 205 colon it was 120%; in the assay on DU-145 prostate, 15.8%; in the assay with K-562 leukemia, 23.2%. Further, the growth in the assay on MALME-3M melanoma is 106%; in the assay on MDA-MB-231 breast it was 89.3%; with RXF 393 renal, 94.8%; in the assay with SF-268 CNS it was 89.9%; in the assay with SF-295 CNS, 98.2%; in the assay on SF-539 CNS, 43.3%. In addition, in the assay on UACC-257 melanoma, the growth was 95.3%.

With `COc1ccc(-c2nn(-c3ccccc3)cc2/C=C/C(=O)c2ccc(NC(=O)CCCCCCC(=O)NO)cc2)cc1`, the growth in the assay on NCI-H23 lung was 113%; in the assay with NCI-H226 lung, 112%; in the assay on NCI-H322M lung, 96.3%; in the assay with HOP-62 NSCLC it was 107%; with NCI-H460 lung, 108%; with HOP-92 NSCLC, 125%. Moreover, the growth with NCI-H522 lung is 92.4%; in the assay with A549/ATCC NSCLC, 96%; with 786-0 renal, 69.8%; in the assay on COLO 205 colon, 115%; in the assay on DU-145 prostate it was 97.6%; with K-562 leukemia it was 84.6%. Further, the growth in the assay with MALME-3M melanoma was 137%; in the assay on MDA-MB-231 breast, 99%; in the assay on RXF 393 renal, 63.8%; with SF-268 CNS it was 108%; with SF-295 CNS, 119%; with SF-539 CNS it was 105%. The growth in the assay with UACC-257 melanoma is 114%.

As for `O=C(O)c1ccc(-n2cc(CNc3ccc(Cl)cc3)c(-c3ccc(F)cc3)n2)cc1`, the growth in the assay on NCI-H23 lung is 104%; in the assay with NCI-H226 lung, 103%; in the assay with NCI-H322M lung, 95.5%; in the assay with HOP-62 NSCLC, 95.8%; in the assay on NCI-H460 lung, 98.4%; in the assay on HOP-92 NSCLC it was 117%. The growth is 91.2% in the assay with NCI-H522 lung; 85.4% with A549/ATCC NSCLC; 101% in the assay with 786-0 renal; 119% with COLO 205 colon; 103% in the assay on DU-145 prostate; 83.4% with K-562 leukemia. For the same compound, the growth in the assay on MALME-3M melanoma is 92.9%; with MDA-MB-231 breast it was 94.2%; in the assay with RXF 393 renal, 94.9%; with SF-268 CNS, 104%; in the assay with SF-295 CNS, 87.6%; in the assay on SF-539 CNS, 98.1%. The growth in the assay on UACC-257 melanoma was 101%.

As to `COc1c([C@@H](CC(C)C)OC(C)=O)ccc2c1C(=O)OCc1cc(C)cc(O)c1O2`, the growth with NCI-H23 lung is 23.7%; with NCI-H226 lung it was 43.5%; in the assay on NCI-H322M lung, 54.3%; in the assay with HOP-62 NSCLC, 24.5%; in the assay with NCI-H460 lung, 8.61% (active); in the assay with HOP-92 NSCLC it was 3.04% (active). Also, the growth was 20.2% in the assay on NCI-H522 lung; 13.6% in the assay with A549/ATCC NSCLC; 80.5% with 786-0 renal; 9.55% (active) in the assay with COLO 205 colon; 26.7% in the assay with DU-145 prostate; 16.9% in the assay with K-562 leukemia. For the same compound, the growth in the assay on MALME-3M melanoma is 19%; in the assay with MDA-MB-231 breast it was 35.7%; in the assay on RXF 393 renal it was 64.1%; in the assay with SF-268 CNS, 33%; in the assay on SF-295 CNS it was 31.8%; with SF-539 CNS it was 55.6%.

Consider `Cc1cn(-c2cc(NC(=O)c3cncc(C#Cc4cnc5ccc(O[C@H]6CCOC6)nn45)c3)cc(C(F)(F)F)c2)cn1`, for which the growth in the assay with NCI-H23 lung is 53.7%; with NCI-H226 lung it was 44.9%; in the assay with NCI-H322M lung, 105%; in the assay with HOP-62 NSCLC it was 87.9%; in the assay on NCI-H460 lung, 99.9%; with HOP-92 NSCLC, -9.26% (active). Further, the growth in the assay with NCI-H522 lung was 93.2%; in the assay with A549/ATCC NSCLC, 91.7%; with 786-0 renal, 105%; in the assay with COLO 205 colon, 69.1%; in the assay on DU-145 prostate, 91.8%; in the assay on K-562 leukemia it was 12.9%. The growth was 52.7% with MALME-3M melanoma; 47.7% with MDA-MB-231 breast; 60.4% in the assay with RXF 393 renal; 94.7% with SF-268 CNS; 96.8% in the assay on SF-295 CNS; 59.3% with SF-539 CNS. The growth with UACC-257 melanoma is 97.1%.

`CCOc1c(C#N)c(Nc2ccc(S(N)(=O)=O)cc2)c(C#N)c2nnc(C)n12`: the growth with NCI-H23 lung is 93.5%; with NCI-H226 lung it was 105%; in the assay on NCI-H322M lung, 100%; in the assay with HOP-62 NSCLC, 104%; with NCI-H460 lung it was 111%; with HOP-92 NSCLC, 98%. In addition, the growth was 95.3% with NCI-H522 lung; 104% in the assay on A549/ATCC NSCLC; 110% with 786-0 renal; 105% in the assay on COLO 205 colon; 109% in the assay with DU-145 prostate; 110% in the assay on K-562 leukemia. Further, the growth in the assay with MALME-3M melanoma was 99.1%; with MDA-MB-231 breast, 90.6%; in the assay with RXF 393 renal, 132%; in the assay on SF-268 CNS, 99%; in the assay on SF-295 CNS, 105%; with SF-539 CNS it was 97.2%. Also, the growth with UACC-257 melanoma is 104%.

Consider `Cc1cc2nc(C(Cl)Cl)nc(-c3ccco3)n2n1`, for which the growth was 76.8% in the assay on NCI-H23 lung; 95.6% in the assay on NCI-H226 lung; 23.3% in the assay with NCI-H322M lung; 47.9% in the assay on HOP-62 NSCLC; 0.56% (active) with NCI-H460 lung; 79.5% in the assay on HOP-92 NSCLC. Further, the growth was 93.9% in the assay on NCI-H522 lung; 3.5% (active) with A549/ATCC NSCLC; 96.2% in the assay with 786-0 renal; 25.8% with COLO 205 colon; -12.5% (active) in the assay with DU-145 prostate; 89.7% with K-562 leukemia. The growth is 108% in the assay on MALME-3M melanoma; 64.2% in the assay with MDA-MB-231 breast; 12.5% in the assay on RXF 393 renal; 81.2% in the assay with SF-268 CNS; 20.3% in the assay with SF-295 CNS; 66.1% with SF-539 CNS. The growth in the assay on UACC-257 melanoma was 92.9%.
